A short description of experiment [1]: compound effects on lung adenocarcinoma cell viability – A549, calcein-AM fluorescence, 48 h, basal, profiling panel (AID 1162). Further: test concentration not given here. The conditions noted are these: higher = more signal.
The nature of experiment [2]: compound effects on differentiated 3T3-L1 adipocyte viability – cell-based, 3T3-L1 adipocytes, calcein-AM fluorescence, 48 h, basal, profiling panel (AID 1163). Further: test concentration not given here. The conditions noted are these: 3T3-L1 adipocytes viability, higher = more signal.
Experiment [3] is described as follows: compound effects on hepatocellular carcinoma cell viability – HepG2, calcein-AM fluorescence, 48 h, basal, profiling panel (AID 1164). Further: test concentration not given here. The following applies: higher = more signal.
The nature of experiment [4]: compound effects on multiple myeloma cell viability – MM1S, calcein-AM fluorescence, 48 h, basal, profiling panel (AID 1165).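 Further: viability of MM1S multiple myeloma cells under basal unstimulated conditions; test concentration not given here.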 The following applies: higher = more signal.
The nature of experiment [5]: calcein-AM signal in unstimulated myeloma cells – cell-based, calcein-AM fluorescence, 48 h, PK04 Diversity Set, profiling panel (AID 1166).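 Further: cells grown under basal conditions without added stimulus; test concentration not given here.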 The conditions noted are these: RPMI8226 myeloma viability, higher = more signal.
Experiment [6] in a line: JC-1 mitochondrial signal, unstimulated HepG2 cells – cell-based, JC-1 fluorescence, 24 h, 100 nL compound, profiling panel (AID 1167). Further: test concentration not given here. The following applies: HepG2 mitochondrial potential, higher = more signal.
A short description of experiment [7]: JC-1 mitochondrial signal, unstimulated adipocytes – cell-based, JC-1 fluorescence, 3T3-L1 adipocytes, 24 h, 100 nL compound, profiling panel (AID 1168). Further: test concentration not given here. The following applies: JC-1 mitochondrial fluorescence, higher = more signal, called active from +8 up or from −8 down.
A short description of experiment [8]: JC-1 mitochondrial signal, unstimulated myeloma cells – cell-based, JC-1 fluorescence, RPMI8226, 24 h, 100 nL compound, profiling panel (AID 1169). Further: test concentration not given here. The conditions noted are these: JC-1 mitochondrial potential fluorescence, higher = more signal.
Experiment [9] in a line: JC-1 mitochondrial signal, unstimulated MM1S myeloma – cell-based, JC-1 fluorescence, 24 h, 100 nL compound, profiling panel (AID 1170). Further: test concentration not given here. The conditions noted are these: MM1S mitochondrial potential, higher = more signal.
A short description of experiment [10]: resazurin metabolic signal in A549 cells – cell-based, resazurin fluorescence, 24 h, PK04 Diversity Set, profiling panel (AID 1171). Further: test concentration not given here. The following applies: A549 viability, higher = more signal, called active from +8 up or from −8 down.
Experiment [11] in a line: resazurin metabolic signal in HepG2 cells – cell-based, resazurin fluorescence, 24 h, PK04 Diversity Set, profiling panel (AID 1172). Further: test concentration not given here. The following applies: HepG2 viability, higher = more signal.
Experiment [12] is described as follows: budding yeast growth changes without added modifier – OD600, strain BY4716, 24 h, basal condition, primary screen (AID 1173). The following applies: S. cerevisiae BY4716 growth, OD600, 24 h; higher = more signal, called active from +8 up or from −8 down.
Experiment [13] in a line: viability profiling in MM1S myeloma cells – cell-based, resazurin fluorescence, basal, 24 h, PK04 Diversity Set, profiling panel (AID 1174). Further: test concentration not given here. The following applies: higher = more signal, called active from +8 up or from −8 down. For orientation: Alamar Blue is a resazurin reagent that responds to reducing activity.
Experiment [14] deals with Dihydroorotate dehydrogenase (quinone), mitochondrial (Plasmodium falciparum (isolate 3D7)) (UniProt Q08210). Briefly: inhibition of P. falciparum DHODH – biochemical, C-terminal His tag, absorbance 600 nm, primary screen (AID 1175).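 Further: recombinant parasite enzyme with a five histidine tag at its C terminus; test concentration not given here.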 The following applies: PfDHODH enzyme, DCIP absorbance 600 nm; higher = more signal, called active from +8 up or from −8 down.
Chain of Dihydroorotate dehydrogenase (quinone), mitochondrial (Plasmodium falciparum (isolate 3D7)) (Q08210 whole entry, looked up): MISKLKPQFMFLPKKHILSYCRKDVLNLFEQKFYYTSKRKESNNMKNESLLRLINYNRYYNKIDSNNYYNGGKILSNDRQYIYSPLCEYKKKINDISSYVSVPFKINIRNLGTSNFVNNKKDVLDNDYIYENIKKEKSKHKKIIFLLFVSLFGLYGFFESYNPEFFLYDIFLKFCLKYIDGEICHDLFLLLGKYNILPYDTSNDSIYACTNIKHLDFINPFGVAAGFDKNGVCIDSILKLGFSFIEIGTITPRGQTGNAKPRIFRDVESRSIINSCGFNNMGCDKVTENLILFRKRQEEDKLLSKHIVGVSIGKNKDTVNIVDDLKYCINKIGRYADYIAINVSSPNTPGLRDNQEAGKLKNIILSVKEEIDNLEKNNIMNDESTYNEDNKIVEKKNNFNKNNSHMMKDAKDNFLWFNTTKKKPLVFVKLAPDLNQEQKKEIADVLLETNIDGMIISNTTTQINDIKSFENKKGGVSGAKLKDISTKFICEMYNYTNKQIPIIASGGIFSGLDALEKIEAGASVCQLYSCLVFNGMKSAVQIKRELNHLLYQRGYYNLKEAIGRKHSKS
Experiment [15] in a line: inhibition of PAO1 biofilm formation – strain PAO1, LB-PBS medium, absorbance 600 nm, primary screen (AID 1176). Further: test concentration not given here. The following applies: P. aeruginosa PAO1 growth/biofilm, A600, 12 h; higher = more signal.
Experiment [16] can be described thus: growth modulation of vineyard yeast isolate – strain RM11-1a, OD600, basal, 24 h, primary screen (AID 1177).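 Further: cultures grown under basal conditions with no added stressor; test concentration not given here.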 The conditions noted are these: S. cerevisiae RM11-1a growth, OD600, 24 h; higher = more signal, called active from +8 up or from −8 down.
The nature of experiment [17]: growth of efflux-deficient E. coli DRC39 – strain DRC39, OD650, 24 h, E. coli filamentation inducers, primary screen (AID 1178).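 Further: growth measured as culture turbidity by optical density at 650 nm; test concentration not given here.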 The conditions noted are these: E. coli DRC39 acrAB, higher = more signal, called active from +8 up or from −8 down.
Experiment [18] is described as follows: growth of efflux-deficient E. coli DRC39 – strain DRC39, OD650, 48 h, E. coli filamentation inducers, primary screen (AID 1179).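 Further: screen aims at cell division blockers that make cells filament.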 The following applies: E. coli DRC39 delta-acrAB growth, higher = more signal, called active from +8 up or from −8 down.
Experiment [19] in a line: viability profiling in RPMI8226 myeloma cells – cell-based, resazurin fluorescence, basal, 24 h, PK04 Diversity Set, profiling panel (AID 1180).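 Further: RPMI8826 multiple myeloma cell line at 5000 cells per well; test concentration not given here.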 The following applies: higher = more signal.
Experiment [20] has as its target E3 ubiquitin-protein ligase XIAP (Homo sapiens) (UniProt P98170). Description: small molecules binding XIAP protein – biophysical, small-molecule microarray, fluorescence 635 nm, primary screen (AID 1181).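 Further: score merges 667 nm emission and signal to noise over triplicate slides.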 The conditions noted are these: higher = more signal.

Activity calls are given as the source filed them. Unless noted, how the calls were made is not given here.

Chain of E3 ubiquitin-protein ligase XIAP (Homo sapiens) (P98170 whole entry, looked up): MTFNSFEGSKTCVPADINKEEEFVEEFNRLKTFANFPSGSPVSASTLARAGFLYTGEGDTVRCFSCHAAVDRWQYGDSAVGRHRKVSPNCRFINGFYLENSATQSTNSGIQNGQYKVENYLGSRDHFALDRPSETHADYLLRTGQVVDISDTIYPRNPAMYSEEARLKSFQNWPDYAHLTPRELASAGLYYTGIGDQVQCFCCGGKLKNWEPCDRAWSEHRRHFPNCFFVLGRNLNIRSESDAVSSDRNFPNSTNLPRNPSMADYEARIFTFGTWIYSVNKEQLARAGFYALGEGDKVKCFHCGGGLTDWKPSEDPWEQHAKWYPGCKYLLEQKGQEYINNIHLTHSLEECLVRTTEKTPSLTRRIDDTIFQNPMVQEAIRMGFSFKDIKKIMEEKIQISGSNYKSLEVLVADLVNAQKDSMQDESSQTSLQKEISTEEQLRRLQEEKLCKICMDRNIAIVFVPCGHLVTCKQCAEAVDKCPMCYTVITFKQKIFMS

With `COCCOC(=O)N1C(=O)[C@@]2(c3cc(C#CCC(C(=O)OC)C(=O)OC)ccc31)[C@H](C(=O)N1CCCCCCC1)[C@H]1C(=O)O[C@H](c3ccccc3)[C@H](c3ccccc3)N1[C@@H]2c1ccccc1OCCO`, the z-score in experiment [1] is -0.143; in experiment [2], 1.83; in [3] it was 0.0429; in experiment [4], -0.284; in experiment [5] it was -1.56; in [6] it was -0.747. The z-score was 2.14 (inactive) in [7]; -0.124 in experiment [8]; -0.892 in experiment [9]; 0.822 (inactive) in [10]; 0.194 in [11]; 0.63 (inactive) in experiment [12]. Besides, the z-score was 0.683 (inactive) in [13]; 1.45 (inactive) in experiment [15]; 1.62 (inactive) in experiment [16]; -0.82 (inactive) in experiment [17]; -1.29 (inactive) in [18]; 0.0277 in experiment [19]. Also, the composite z-score in experiment [14] is 0.256 (inactive); in [20], 0.212.
For `C=CC[C@@]1(C(=O)O)N=C(c2ccc(OCCCO)cc2)O[C@@H]1c1ccccc1CN=[N+]=[N-]`, the z-score in [1] was -0.473; in experiment [2], 0.891; in [3], 0.545; in experiment [4], 0.15; in experiment [5], 0.0466; in experiment [6], 0.171. Further, the z-score in experiment [7] was -0.164 (inactive); in experiment [8], -0.973; in experiment [9], -1.54; in [10] it was 0.611 (inactive); in experiment [11], 0.793; in experiment [12], -2.58 (inactive). The z-score in experiment [13] is 0.747 (inactive); in experiment [15] it was -0.043 (inactive); in [16], -0.534 (inactive); in experiment [17], 0.8 (inactive); in experiment [18], 0.302 (inactive); in [19] it was 1.1. For the same compound, the results for the composite z-score in experiment [14] and in experiment [20] were -0.0013 (inactive) and 0.565, respectively.
Turning to `CC(C)CNC(=O)[C@@H]1c2ccccc2C(=O)N(Cc2ccccc2)[C@H]1c1ccc(CO)cc1`, the z-score in [1] was -0.412; in experiment [2] it was 0.175; in experiment [3] it was -0.345; in [4] it was 0.0234; in [5] it was 0.65; in [6], 0.508. Besides, the z-score in experiment [7] is -0.526 (inactive); in experiment [8] it was 0.146; in experiment [9], -0.139; in [10], 0.678 (inactive); in experiment [11], 0.768; in experiment [12], -0.21 (inactive). Further, the z-score in [13] was -0.628 (inactive); in experiment [15] it was 0.388 (inactive); in experiment [16], -0.232 (inactive); in experiment [17] it was 0.278 (inactive); in experiment [18], 0.0254 (inactive); in experiment [19], 0.19. For the same compound, the composite z-score is 0.13 (inactive) in experiment [14] and 0.0785 in [20].
`COC(=O)[C@@]1(Cc2ccc(OC)cc2)[C@H]2c3cc(C(=O)N4CCCC4)n(CCc4ccc(OC)c(Br)c4)c3C[C@H]2CN1C(=O)c1ccccc1`: the z-score in [1] is -0.572; in [2], -0.3; in experiment [3], 0.347; in [4], -0.245; in [5], -1.51; in experiment [6] it was 2.24. Moreover, the z-score in experiment [7] is -0.641 (inactive); in [8], -0.767; in experiment [9], -0.569; in [10], 0.568 (inactive); in experiment [11] it was -0.142; in [12] it was 0.775 (inactive). In addition, the z-score in [13] is -0.354 (inactive); in experiment [15], 0.0539 (inactive); in experiment [16] it was -0.101 (inactive); in [17], -0.236 (inactive); in experiment [18], -0.351 (inactive); in experiment [19] it was 0.282. The composite z-score in experiment [14] is -0.844 (inactive); in [20] it was 0.312.
With `O=C1NC(=O)C2C1C=CC(C(O)c1ccc(F)cc1)N2Nc1ccccn1` (stereo not given), the z-score in experiment [1] was -1.12; in experiment [2], -0.182; in [3], 0.417; in [4], -0.416; in [5], -0.395; in experiment [6], -1.53. Further, the z-score in [7] was -0.311 (inactive); in [8] it was 0.734; in experiment [9] it was 0.247; in experiment [10], -1.11 (inactive); in [11], -1.78; in experiment [12], 0.272 (inactive). The z-score was -1.28 (inactive) in experiment [13]; 1.77 (inactive) in experiment [15]; 0.624 (inactive) in experiment [16]; -0.684 (inactive) in [17]; -0.69 (inactive) in [18]; -1.64 in [19]. Also, the composite z-score is 0.791 (inactive) in [14] and 0.172 in experiment [20].
Turning to `Cc1ccc(S[C@]2(C(=O)NCCCN(C)C)CC(=O)N(Cc3ccccc3Cl)[C@@H]2c2ccc(CO)cc2I)cc1`, the z-score in [1] is 0.171; in [2] it was 0.908; in experiment [3], -0.696; in experiment [4], -2.41; in experiment [5], -3.15; in experiment [6], 1.25. Moreover, the z-score in [7] is 0.722 (inactive); in experiment [8] it was -0.351; in experiment [9], -0.984; in experiment [10], 0.515 (inactive); in experiment [11], -0.0565; in [12] it was -2.11 (inactive). In addition, the z-score is -2.51 (inactive) in [13]; -0.833 (inactive) in experiment [15]; 0.995 (inactive) in [16]; 0.165 (inactive) in experiment [17]; -0.352 (inactive) in [18]; -1.5 in [19]. Besides, the composite z-score is 0.648 (inactive) in experiment [14] and -0.133 in [20].
For the compound `COCCOC(=O)N1C(=O)[C@@]2(c3cc(C#CCC(C(=O)OC)C(=O)OC)ccc31)[C@H](c1ccc(OCCO)cc1)N1[C@H](c3ccccc3)[C@H](c3ccccc3)OC(=O)[C@H]1[C@@H]2C(=O)N1CCCCCCC1`, the z-score was 0.52 in experiment [1]; 0.586 in [2]; 0.496 in [3]; -0.169 in [4]; -0.602 in experiment [5]; 0.119 in experiment [6]. In addition, the z-score in experiment [7] was -2.24 (inactive); in experiment [8], -0.635; in [9], -1.15; in [10], 0.78 (inactive); in experiment [11] it was -0.0464; in experiment [12], 1.45 (inactive). Also, the z-score in experiment [13] was 0.13 (inactive); in [15], 0.83 (inactive); in [16], 2.72 (inactive); in [17], -0.599 (inactive); in experiment [18], 0.0786 (inactive); in experiment [19], 0.174. Further, the composite z-score is 0.551 (inactive) in [14] and 0.519 in experiment [20].
For `COc1ccc(CCNC(=O)[C@@]2(C)c3ccccc3C(=O)N(Cc3cc(C(F)(F)F)cc(C(F)(F)F)c3)[C@H]2c2ccc(CO)cc2)cc1`, the z-score in experiment [1] is 0.0571; in experiment [2], 1.28; in [3] it was -0.23; in experiment [4], -2.16; in experiment [5], -3.99; in experiment [6], 1.11. The z-score in [7] was -0.299 (inactive); in experiment [8], -0.428; in [9] it was 0.783; in experiment [10], 0.616 (inactive); in experiment [11] it was 0.0945; in experiment [12], 0.256 (inactive). The z-score was 0.084 (inactive) in [13]; 0.773 (inactive) in experiment [15]; -0.147 (inactive) in [16]; 0.482 (inactive) in [17]; 0.282 (inactive) in experiment [18]; 0.639 in experiment [19]. Further, the composite z-score in experiment [14] was -0.533 (inactive); in experiment [20] it was 0.0512.

(Values after PubChem BioAssay.)
